Screening data deposited in PubChem BioAssay by several laboratories.
TMEM16A inh = inhibitors of mouse TMEM16A calcium-activated chloride channel. AID 588511. normalized B-score (activity score, 25-100; higher = stronger inhibition) at 10 µM. Q8BHY3. hit rate 1.2% among 310,000. HEK293 TMEM16A/YFP iodide influx fluorescence, ionomycin;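 active = ratio plate-corrected score three or more library SD toward inhibition, starting fluorescence score within five deviations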;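 note: score derived from kinetic fluorescence span divided by baseline fluorescence per well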
Target sequence (Q8BHY3 whole entry, looked up): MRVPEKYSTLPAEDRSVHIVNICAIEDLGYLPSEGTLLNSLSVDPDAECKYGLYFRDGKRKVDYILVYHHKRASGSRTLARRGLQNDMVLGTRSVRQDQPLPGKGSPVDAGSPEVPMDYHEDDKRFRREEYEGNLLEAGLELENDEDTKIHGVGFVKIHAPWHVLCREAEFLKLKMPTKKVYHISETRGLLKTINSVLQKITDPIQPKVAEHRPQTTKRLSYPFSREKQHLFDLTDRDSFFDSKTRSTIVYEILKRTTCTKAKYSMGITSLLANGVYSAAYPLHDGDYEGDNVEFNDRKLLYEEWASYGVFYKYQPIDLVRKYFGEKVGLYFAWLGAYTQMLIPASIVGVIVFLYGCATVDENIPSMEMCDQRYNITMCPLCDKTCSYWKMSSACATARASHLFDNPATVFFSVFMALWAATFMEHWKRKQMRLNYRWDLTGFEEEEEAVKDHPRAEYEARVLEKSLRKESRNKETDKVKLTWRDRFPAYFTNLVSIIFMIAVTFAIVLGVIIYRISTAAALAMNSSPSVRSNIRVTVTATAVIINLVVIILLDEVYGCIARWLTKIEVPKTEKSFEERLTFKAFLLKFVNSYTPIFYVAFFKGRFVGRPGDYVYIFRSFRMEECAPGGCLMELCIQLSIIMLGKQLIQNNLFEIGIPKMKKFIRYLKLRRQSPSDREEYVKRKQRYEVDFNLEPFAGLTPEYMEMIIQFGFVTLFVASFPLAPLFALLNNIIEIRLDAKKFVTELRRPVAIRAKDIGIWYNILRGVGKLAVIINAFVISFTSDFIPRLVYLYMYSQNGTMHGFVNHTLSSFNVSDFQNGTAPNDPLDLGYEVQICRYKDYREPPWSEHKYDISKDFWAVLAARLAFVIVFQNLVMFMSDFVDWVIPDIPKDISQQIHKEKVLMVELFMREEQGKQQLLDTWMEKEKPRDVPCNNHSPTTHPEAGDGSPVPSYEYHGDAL
Rce1 inhib = blocks yeast Ras-converting enzyme; hit rate 0.27% among 290,000; yeast membranes, quenched prenylated peptide cleavage fluorescence; calls only; AID 2563;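 active = fall in fluorescence gain of 50% or more versus controls, with final raw signal at or below 3038400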;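 note: plate controls were neutral control wells for no effect and wells lacking membranes for full effect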
ANO1 activ = mouse TMEM16A channel activation, primary screen. B-score at 10 µM. AID 623877. hit rate 0.3% among 340,000. Q8BHY3. HEK293 TMEM16A/YFP-H148Q/I152L, iodide quench fluorescence; active compounds read low;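 active = fluorescence-ratio B-score plate-corrected deviation score at least 3 library SD below zero, with starting fluorescence score within 5 deviations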;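 note: channel opened by trigger with iodide after compound preincubation; score built on the fluorescence ratio of max minus min over baseline; more negative score means more quench and so TMEM16A activation or potentiation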
Kir21 inh = blocks the mouse Kir2.1 inward-rectifier potassium channel; HEK293-Kir2.1, FluxOR thallium flux fluorescence; active compounds read low; AID 1672; B-score at 10 µM; P35561; hit rate 0.85% among 310,000;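 active = fluorescence ratio B-score at or below minus 3 SD of library scores, with starting-brightness B-score within 2 SD, cut at about -4.2 in these data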;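 note: channel flux triggered by added potassium and thallium sulfate stimulus; B-score of peak minus minimum fluorescence over baseline after thallium stimulus; more negative B-score means stronger Kir2.1 block with less thallium influx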
CHT allo act = allosteric activators of human choline transporter CHT; Q9GZV3; hit rate 0.49% among 310,000; CHT-expressing cells, membrane potential dye, choline EC20; active compounds read high; LV-AA mutant CHT in HEK293 cells; B-score at 10 µM;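 active = initial fluorescence not abnormally high and integrated response B-score, plate-corrected, over 3 SD above library mean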
CHT block = inhibits the human high affinity choline transporter; B-score at 10 µM; CHT-expressing cells, membrane potential dye, choline response; active compounds read low; hit rate 0.86% among 310,000;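 active = B-score over 3 SD under the library average, and starting fluorescence ratio not unusually high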;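 note: choline stimulus applied at its EC90 after an EC20 pre-addition; B-score computed on integrated fluorescence ratio after choline addition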
* marks the source's active call; other numbers are inactive results; i = inactive; ? = inconclusive; / = no result given; + = active, no number. An excerpt weighted towards active compounds, which were near 3.2% of everything screened.

SMILES	TMEM16A inh	Rce1 inhib	ANO1 activ	Kir21 inh	CHT allo act	CHT block
CCCCn1c(N)c(N(CC(C)C)C(=O)Cc2ccc(S(=O)(=O)N3CCOCC3)s2)c(=O)[nH]c1=O	/	/	-7.5*	/	/	/
COc1ccc(Cl)cc1NS(=O)(=O)c1ccc(OC)c(OC)c1	i	i	i	-8.2*	i	i
COc1ccccc1-c1coc2c(CN3CCOCC3)c(O)ccc2c1=O	i	+	i	0.97	i	i
O=C(NCCNC(=O)c1ccc(Br)o1)c1cccnc1	i	i	i	-0.1	i	i
CCOC(=O)Cc1csc(NC(=O)CSc2nccn2C)n1	i	i	i	-0.05	i	i
CCCn1c(=N)n(CC(O)c2ccco2)c2ccccc21 (stereo not drawn)	i	i	i	-0.17	i	i
N#Cc1c(NC(=O)c2ccccc2Cl)n(Cc2ccccc2)c2nc3ccccc3nc12	100*	/	i	/	i	i
COc1ccc(OC)c(Nc2nc(N)c([N+](=O)[O-])c(N3CCOCC3)n2)c1	i	i	i	1.1	i	i
COc1cc2cc(C(=O)N(C)C3CCS(=O)(=O)C3)[nH]c2cc1OC (stereo not drawn)	i	i	i	-0.18	i	i
CSc1nc2nc(C)c(CCC(=O)OCC(=O)Nc3ccc(F)cc3)c(C)n2n1	/	/	i	/	/	/
O=C1NC2(C=Cc3c(ccc4ccccc34)O2)Oc2ccccc21 (stereo not drawn)	i	+	i	-0.57	i	i
O=c1c2ccccc2nc2n1CCCCN2	i	+	i	-0.37	i	i
COc1cccc(OC)c1OCCCOc1ccc([N+](=O)[O-])cc1Cl	100*	i	i	-0.66	i	i
NC(=O)C1=C(c2ccccc2)c2ccccc2C1=O	/	/	-6.3*	/	/	/
COc1ccccc1C(CNC(=O)c1ccc(NS(=O)(=O)c2ccc(F)c(C)c2)cc1)N1CCCC1 (stereo not drawn)	i	i	i	-1.3	i	i
CSc1ccc(OC2CCN(Cc3ccccc3)CC2)cc1	i	i	i	-20*	i	i
Cc1cc(C)nc(SSc2nc(C)cc(C)n2)n1	i	i	i	0.03	i	i
O=C(COc1cc2oc(=O)cc(-c3ccccc3)c2cc1Cl)NCCN1CCOCC1	i	i	i	1.1	i	i
COc1cccc(/C=N/Nc2snc(SC)c2C#N)c1	i	/	i	/	i	i
CN1C(=O)/C(=C\c2cc(N=Nc3ccccc3)ccc2O)SC1=S	100*	i	i	-0.19	i	i
CCC1(c2ccccc2)NC(=O)N(CC(=O)NCc2ccc(OC)cc2)C1=O (stereo not drawn)	i	i	i	0.05	i	i
O=Cc1cc(Cl)ccc1OCCN1CCC(Cc2ccccc2)CC1	i	i	i	-4.8*	i	i
Cc1ccc([N+](=O)[O-])cc1NC(=S)NC(=O)C(C)(C)C	i	i	i	0.69	i	i
Cc1ccc(-c2csc(N3CCC[C@@H]3C(=O)NCCn3c(-c4ccncc4)nc4ccccc43)n2)cc1	i	i	i	0.85	i	i
CN1CCC(NCCC(c2ccc(F)cc2)c2ccc(Cl)cc2)CC1 (stereo not drawn)	i	i	i	-6.7*	i	i
SMILES	TMEM16A inh	Rce1 inhib	ANO1 activ	Kir21 inh	CHT allo act	CHT block
COc1cc(OC)c(N(C)S(=O)(=O)c2cccc(C(=O)OCC(=O)N(C)C3CCCCC3)c2)cc1Cl	/	/	i	/	/	/
O=C(O)c1ccc(-n2c(-c3cc(-c4ccco4)[nH]n3)n[nH]c2=S)cc1	i	i	i	-0.12	i	i
Cc1cc(O)c(C(C)C)cc1N=Cc1ccccc1[N+](=O)[O-]	/	/	i	/	/	/
CCCCn1c(=O)c(F)cn(Cc2ccc(OC)c([N+](=O)[O-])c2)c1=O	i	i	i	0.63	i	i
CCN(CC)CCCNc1ccc(-c2nnc(-c3ccc(OCC(C)C)cc3)o2)cn1	i	?	-5.6*	-6.5*	i	i
O=C(COC(=O)c1cc(Br)ccc1O)NNC(=O)c1cccs1	/	/	i	/	/	/
